High-throughput results (PubChem)
Hits are enriched below; roughly 9.3% of the tested compounds scored in any of these assays.
ELG1 repair inh – blocks ELG1-dependent DNA repair in HEK293T cells | HEK293T ELG1-luciferase reporter, luminescence, 16 h; DNA damage induced by 5-fluorouridine | Potency, µM (titrated, usually from 46.1 µM), for the others: top-dose activity change, negative = inhibition, usual class: inhibitors | 330,000 tested, 2.3% active; further: on the % scale 0 is the no-effect control and ±100 the full control effect; nearly all actives have a fitted effect of over 55% in size
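HEK293T cells expressing luciferase-tagged ELG1 (2,000/well) received 5-Fluorouridine plus compound or DMSO for 16 hr at 37 °C. Luciferase was read by ONE-Glo luminescence after 30 min at room temperature.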
Rab9 prom act – activators of Rab9 promoter | AID 485297 | Huh7 Rab9 promoter-luciferase reporter, luminescence, 24 h | Potency, µM (top dose mostly 9.22 µM), inactives show at the highest dose activation, negative = inhibition, most hits filed as activators | 320,000 tested, 2.8% active; further: % of control where 0% means no effect; nearly all actives have a fitted effect of over 60% in size
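Steps: seed 1500 Huh7 Rab9-luc cells per well, rest 2 h at 37 °C; add compound in DMSO; incubate 24 h; add luciferase reagent, 10 min ambient; read luminescence.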
FLuc counter – inhibits or activates purified firefly luciferase, miR-21 counter-screen. P08659. purified FLuc, Km substrates, luminescence inhibition. Potency, µM (top dose mostly 57.5 µM), inactives show at the highest dose activity change, negative = inhibition, actives largely listed as inhibitors. 360,000 tested, 6.9% active;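 further: plate controls were vehicle for no effect and reference inhibitor for full effect; nearly all actives have a fitted effect of over 55% in size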
Target sequence (P08659 whole entry, looked up): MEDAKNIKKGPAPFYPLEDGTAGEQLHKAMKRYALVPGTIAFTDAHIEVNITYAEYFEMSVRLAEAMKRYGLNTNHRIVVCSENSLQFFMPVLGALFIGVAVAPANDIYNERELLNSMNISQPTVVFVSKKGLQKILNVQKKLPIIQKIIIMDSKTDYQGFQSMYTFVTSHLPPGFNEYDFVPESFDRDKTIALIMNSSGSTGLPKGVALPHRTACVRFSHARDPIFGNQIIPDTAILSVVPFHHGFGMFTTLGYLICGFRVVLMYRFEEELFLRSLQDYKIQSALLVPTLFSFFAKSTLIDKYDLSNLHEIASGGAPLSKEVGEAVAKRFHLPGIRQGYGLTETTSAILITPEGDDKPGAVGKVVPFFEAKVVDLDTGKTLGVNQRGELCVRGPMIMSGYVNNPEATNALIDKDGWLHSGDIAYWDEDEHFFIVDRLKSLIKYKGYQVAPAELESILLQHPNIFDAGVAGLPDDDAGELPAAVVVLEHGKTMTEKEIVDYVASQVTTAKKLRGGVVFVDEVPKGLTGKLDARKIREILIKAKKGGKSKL
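Purified P. pyralis luciferase (10nM final) with 10uM D-luciferin and 10uM ATP (Km levels) in 50mM Tris acetate pH 7.5, 10mM Mg acetate, 0.01% Tween-20, 0.05% BSA; qHTS 6-point titration, ~60 µM downward; luminescence read.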
ELG1 genotox – induces genotoxicity in HEK293T cells with luciferase-tagged ELG1; Potency, µM (doses to about 46 µM), for inactives: at the top dose activity change, positive = activation, hits mostly activators; HEK293T ELG1-luciferase reporter, luminescence, 16 h; 330,000 tested, 1.3% active; further: % of control where 0% means no effect; nearly all actives have a fitted effect of over 60% in size
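HEK293T cells expressing luciferase-tagged ELG1 were treated with compound or DMSO for 16 hr at 37°C. Luciferase activity was then read after 30 min with ONE-Glo at room temperature; rising signal flags genetic stress.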
SMN2 splice up – enhancers of SMN2 splice variant expression; HEK293 SMN2-luciferase splicing reporter, luminescence, 30-36 h; Potency, µM (titrated, usually from 46.1 µM), for the others: at the highest dose activity change, positive = activation, hits mostly activators; 210,000 tested, 2.8% active; AID 1458; further: % of control where 0% means no effect; nearly all actives have a fitted effect of over 55% in size
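qHTS luciferase splicing reporter: luminescence rises when SMN2 exon 7 is included in transfected HEK293 cells. Compound exposure lasted 30-36 h at 37C, with 4.5 mM final sodium butyrate as control, followed by a ONE-Glo read.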
NPC1 prom act – activators of NPC1 promoter; Huh7 NPC1 promoter luciferase reporter, 24 h; Potency, µM (doses to about 9.22 µM), inactives show at the highest dose activation, usual class: activators; 320,000 tested, 2.4% active; AID 485313; further: % of control where 0% means no effect; nearly all actives have a fitted effect of over 60% in size
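Stably transfected Huh7 (NPC1 promoter→luciferase), 1500 cells/well in Opti-MEM + 10% FBS, 2 h settle, then compound 24 h at 37 °C. Luminescence after 10 min with Amplite reagent.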
Numbers without * were called inactive; ? = inconclusive; / = no result shown; [ ] = dose if it differs, or a comment. The call rests on the fitted dose curve; in most records, active means well fitted curve in the direction sought with a large enough effect; inconclusive means small, poorly fitted or top-dose-only effect, or another doubt; inactive means no such curve, though single readings can be large; an effect the other way counts as inactive or inconclusive. Potency means the concentration at half of the fitted maximal effect.

SMILES | ELG1 repair inh | Rab9 prom act | FLuc counter | ELG1 genotox | SMN2 splice up | NPC1 prom act
NNC(=O)c1cccc(COc2ccc(Br)cc2)c1 | ? | 0.1µM* | 11µM* | ? | 1µM* | 0.32µM*
CCC(=O)NCCc1nc2cc(NC(=O)c3cccc(Br)c3)ccc2n1C | / | / | 21µM* | / | / | /
CCn1c(SCc2nc3ccccc3[nH]2)nnc1-c1cccnc1 | -2% | 5% | -1% | 4% | 4% | -4%
CCc1ccc(/C=N/NC(=O)c2cc(-c3ccccc3OC)nc3ccccc23)s1 | 18µM* | 1% | -9% | 0% | -25% | 2%
COC(=O)c1cccc(NC(=O)c2nsc3ccccc23)c1 | / | / | 0.95µM* | / | ? | /
Cc1ccccc1NC(=O)COC(=O)c1ccc2c(c1)OCCO2 | ? | 0% | ? | 0% | / | -2%
CC(=O)Oc1ccc(C(=O)Nc2cccc(C(=O)NC(C)(C)C)c2)cc1 | 20% | -8% | 19µM* | 1% | -23% | 2%
Cc1cc(=O)n2nc(-c3ccccc3)sc2c1C#N | ? | 15% | -9% | ? | 14% | 23%
CC(C)(C)c1cc(-c2nc(N)nc(N)n2)cc(C(C)(C)C)c1 | -14% | -1% | -16% | 0% | -2% | 0%
CC(=O)Oc1cccc(/C=C2\Sc3ccccc3C2=O)c1 | 0% | -3% | 1.7µM* | -2% | / | 0%
CCCc1nc2c(=O)n(C)c(=O)nc-2n(C)n1 | 4.6µM* | -43% | 2% | -15% | -109% | -43%
COc1ccc(C(=O)NCCn2cc(SCC(=O)Nc3cccc(C)c3)c3ccccc32)cc1 | / | / | ? | / | -23% | /
Cc1c2cnn(-c3ccccc3)c(=O)c2c(C)n1C(C)C(=O)NCc1cccc(Br)c1 (stereo unspecified) | / | / | -7% | / | -31% | /
CCc1ccc(OCC(=O)NC(NC(=S)Nc2ccc(C)cc2C)C(Cl)(Cl)Cl)cc1 (stereo unspecified) | -17% | -5% | 7% | -1% | -31% | 1%
COc1ccc(CNC(=O)C(=O)Nc2cccc(C)c2C)cc1 | / | / | -7% | / | -1% | /
Cc1ccc(N2CC(C(=O)Nc3nnc(SCc4ccccn4)s3)CC2=O)cc1 (stereo unspecified) | 0% | 4% | 4% | -2% | / | -1%
COc1ccc2nc(NC(=O)c3cc(C)oc3C)sc2c1 | ? | 2.8µM* | 1.3µM* | ? | 16µM* | ?
Cc1c(CCC(=O)N[C@@H](C)C(=O)O)c(=O)oc2cc3oc4c(c3cc12)CCCC4 | ? | -6% | 11µM* | 5% | / | -3%
Cn1c(=NC(=O)COc2ccccc2)sc2ccccc21 | ? | 2µM* | 13µM* | 0% | 13µM* | 3.5µM*
CCn1c(SC(C)C(=O)Nc2ccc3c(c2)OCCO3)nnc1C1CC1 (stereo unspecified) | ? | 2% | 24µM* | 0% | / | 0%
O=C1C=C(Nc2cccc3cccnc23)c2ccccc2C1=O | ? | -39% | -6% | ? | / | -37%
O=C(CN1c2ccccc2Sc2ccccc21)N/N=C/c1ccc(Cl)cc1Cl | -15% | 0% | 0% | -1% | / | -30%
COCc1nc(-c2cc(OC)c(OC)c(OC)c2)no1 | 0% | -6% | 1% | -2% | -1% | -3%
CCOC(=O)c1nn(-c2ccc(Cl)cc2)cc1O | ? | ? | 11µM* | ? | / | ?
CN(C)c1ccc(-c2nnn(CC(=O)Nc3ccccc3N3CCOCC3)n2)cc1 | 15µM* | 9% | 27µM* | -2% | -12% | 30%
SMILES | ELG1 repair inh | Rab9 prom act | FLuc counter | ELG1 genotox | SMN2 splice up | NPC1 prom act
CCOc1ccc2nc(N3CCCCCC3)sc2c1 | ? | 1µM* | 1.1µM* | ? | 7.9µM* | 1.1µM*
COc1cccc(Nc2nc(N)c([N+](=O)[O-])c(N3CCOCC3)n2)c1 | 23µM* | -2%[1.84 µM] | -3% | -6% | / | -5%
NC(=S)NNc1c(F)c(F)c(F)c(F)c1F | -6% | -1% | -3% | -6% | 5% | -11%
COc1cc(NC(=O)c2ccc3nsnc3c2)cc(OC)c1OC | 21% | 4% | -4% | 6% | / | -1%
CCOc1cc(/C=N/NC(=O)c2ccc3c(c2)OCCO3)cc(Br)c1O | 5% | 13% | 21µM* | 10% | / | 9%
CCOc1cccc(-c2nnc3sc(C4CCCCC4)nn23)c1 | 21µM* | -2% | -15% | -21% | -16% | 1%
Cc1cc(N2Cc3ccccc3C2)ccc1C=O | ? | 0.32µM* | 6.7µM* | 5.8µM* | / | ?
COc1ccc(N2CCN(CCCNC(=O)c3ccc4nc(N5CCCCC5)sc4c3)CC2)cc1 | / | / | ? | / | 0.79µM* | /
CC(=O)c1sc(-c2ccc(Cl)cc2)nc1C | ? | ? | ? | ? | 27% | 26%
CCOC(=O)C1=C(C)NC(C)=C(C(=O)OCC)C1C(=O)OCC(=O)NCCc1ccccc1 | 23µM* | / | / | -2% | / | /
Cc1sc2c(c1C)c(=O)n(-c1ccc(Cl)cc1)c(=O)n2Cc1c(F)cccc1Cl | / | / | -1% | / | 9% | /
O=C(Cc1csc(N2CCOCC2)n1)N/N=C/c1ccc(Cl)cc1Cl | 23µM* | 0% | ? | -6% | -9% | -4%
CC(=O)N(C1=C(N)C(=O)c2ccccc2C1=O)c1ccccc1 | 18µM* | -3%[1.84 µM] | 2% | -19% | / | -35%
Cc1ccccc1CN1CCc2nc(Nc3ccc4c(c3)OCCO4)ncc2C1 | / | / | 13µM* | / | / | /
CCOc1ccc(N(CC(=O)N2CCN(c3ccccc3OC)CC2)S(=O)(=O)c2ccc(C)cc2)cc1 | ? | 0% | 1% | -4% | / | 1%
Cc1ncc([N+](=O)[O-])n1CC(=O)NC(C)(C)C | 19% | -12% | 0% | 4% | 10% | 1%
Cc1ccc(NC(=O)/C(C#N)=C/c2ccc(C)o2)cc1 | / | / | 1.9µM* | / | 7.1µM* | /
Cc1cnc2c(c1)C(=O)c1ccccc1-2 | 25% | -1% | -19% | 4% | / | -3%
COc1cc(Cl)ccc1OCc1cc(C(=O)N2CCCCCCC2)no1 | ? | 11% | ? | 3% | / | 3%
COC(=O)c1ccc(C(NC(=O)OCc2ccccc2)/C(=C/[C@@H](C)C(=O)NCc2ccc(C)o2)c2cccnc2)cc1 (stereo partly specified) | / | / | / | / | -4% | /
CNCc1cn2cc(Cl)ccc2n1 | 14% | -2% | 0% | 2% | 1% | 0%
CCOc1ccc(N(CC(=O)Nc2cccc(C)c2)S(C)(=O)=O)cc1 | ? | ? | ? | 17% | / | ?
